Assay [1] is described as follows: NCI Yeast Anticancer Drug Screen. Data for the rad50 strain (AID 155).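 Further: 0% = growth of vehicle-only cultures of the same strain.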 Conditions: S. cerevisiae rad50 strain growth inhibition; at 50.0 µM; stronger effect = higher value. The gist of the method: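 Cells are treated with compound, grown, and their growth is then scored against vehicle-only cultures of the same repair-deficient yeast strain.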
A short description of assay [2]: NCI Yeast Anticancer Drug Screen. Data for the mec2-1 strain (AID 157). Conditions: S. cerevisiae mec2-1 strain, at 50.0 µM, stronger effect = higher value. The gist of the method:
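Each compound was tested on mec2-1 yeast, a strain altered in DNA damage repair or cell cycle control. Growth inhibition is reported relative to vehicle.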

A short description of assay [3]: NCI Yeast Anticancer Drug Screen. Data for the sgs1 mgt1 strain (AID 161).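 Further: 0% = growth of cultures given vehicle only.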 To be noted: S. cerevisiae sgs1 mgt1 strain, at 50.0 µM, stronger effect = higher value. The gist of the method: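 Read-out: growth inhibition vs vehicle controls. Cells: mutant yeast strain deficient in DNA damage repair.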
The nature of assay [4]: NCI Yeast Anticancer Drug Screen. Data for the cln2 rad14 strain (AID 165).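 Further: 0% = growth equal to vehicle treated cultures.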 To be noted: S. cerevisiae cln2 rad14 strain, at 50.0 µM, stronger effect = higher value. The gist of the method:
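Test compounds were added to cln2 rad14 yeast cultures; inhibition of growth was then determined by comparison with vehicle treatment.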

The nature of assay [5]: NCI Yeast Anticancer Drug Screen. Data for the bub3 strain (AID 167). To be noted: S. cerevisiae bub3 mutant strain, at 50.0 µM, stronger effect = higher value. Summed up:
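Part of a panel of yeast mutants defective in DNA damage repair or cell cycle regulation. Each strain is grown with compound, and inhibition is calculated relative to solvent-treated cultures.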

Assay [6] in a line: NCI Yeast Anticancer Drug Screen. Data for the mlh1 rad18 strain (AID 175). To be noted: S. cerevisiae mlh1 rad18 strain growth inhibition; at 50.0 µM; stronger effect = higher value. The gist of the method:
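Inhibition values reflect reduced growth of mutant yeast versus vehicle-treated controls following compound exposure; the mutations affect DNA damage repair.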

About 79,000 compounds went through this panel and 15% of them were active in at least one assay; those are over-represented in the sample as a whole. Values without a mark were called inactive. Activity calls are given as the source filed them. No stated cut-off is given here; in the data, active means growth inhibition above about 70%; inactive means the rest.

Drawing on PubChem BioAssay (NCI), this text covers growth inhibition for 21 compounds.

For the compound `CCC1(CCSC#N)C(=O)NC(=O)NC1=O`, the growth inhibition was -7.55% in assay [1]; -8.6% in assay [2]; 11.2% in assay [3]; -14.9% in assay [4]; -3.3% in assay [5]; 3.85% in assay [6].
Consider `Nc1c(Cl)c(Cl)nc(C(=O)O)c1Cl`, for which the growth inhibition in assay [1] was 16%; in assay [2], 9%; in assay [3] it was 7.05%; in assay [4], 3.8%; in assay [5], 21.5%; in assay [6], 24.2%.
As for `CC1=C[C@H]2O[C@@H]3[C@H](OC(=O)CCl)[C@@H](O)[C@](C)(C2(COC(=O)CCl)CC1)[C@@]31CO1` (stereo partly specified), the growth inhibition in assay [1] was 91.8% (active); in assay [2], 92.8% (active); in assay [3], 92.7% (active); in assay [4], 91.6% (active); in assay [5], 92.2% (active); in assay [6], 91.2% (active).
Consider `Nc1nnc(N)n1N`, for which the growth inhibition in assay [1] was 15.8%; in assay [2] it was -21.2%; in assay [3] it was -8.15%; in assay [4] it was -20.3%; in assay [5], 1.5%; in assay [6] it was -1.65%.
Consider `N#CC(N)c1ccccc1` (stereo unspecified), for which the growth inhibition is 13.7% in assay [1]; -14.9% in assay [2]; 17.4% in assay [3]; 1.45% in assay [4]; 14.1% in assay [5]; 12.6% in assay [6].
Consider `CCC(C)c1ccc(O)cc1` (stereo unspecified), for which the growth inhibition in assay [1] is 3.5%; in assay [2], -2.9%; in assay [3] it was -5.95%; in assay [4] it was -16.1%; in assay [5], -5%; in assay [6] it was -4.65%.
For the compound `CC(=O)CCC(=O)O`, the growth inhibition in assay [1] is -7.05%; in assay [2], 0.55%; in assay [3], -39.2%; in assay [4], 16.1%; in assay [5] it was -7.25%; in assay [6], -19.9%.
For the compound `CCOP(=O)(OCC)N1C(C)C1C` (stereo unspecified), the growth inhibition in assay [1] was -0.05%; in assay [2], 2.8%; in assay [3], 17.6%; in assay [4] it was -8.3%; in assay [5], 4.25%; in assay [6], -4.75%.
Take `O=CNc1ccccc1`: the growth inhibition was 18.6% in assay [1]; 1.7% in assay [2]; 0.85% in assay [3]; 6.5% in assay [4]; 7.65% in assay [5]; 7.25% in assay [6].
Turning to `O=C(O)Cc1ccc(O)c(O)c1.[Pt].c1ccc([PH+](c2ccccc2)c2ccccc2)cc1.c1ccc([PH+](c2ccccc2)c2ccccc2)cc1`, the growth inhibition in assay [1] was 43.2%; in assay [2], 33.9%; in assay [3], 37.8%; in assay [4], 42.5%; in assay [5] it was 26.5%; in assay [6], 63.9%.
Take `CCOC(=O)CNCCC1(CC)C(=O)NC(=O)NC1=O`: the growth inhibition in assay [1] is -0.55%; in assay [2], -8.2%; in assay [3] it was 2.15%; in assay [4], -37.2%; in assay [5], -0.6%; in assay [6], -12.8%.
`O=C(O)C(O)(c1ccccc1)c1ccco1` (stereo unspecified): the growth inhibition is 12.8% in assay [1]; 1.8% in assay [2]; -5.25% in assay [3]; 21.3% in assay [4]; -28.9% in assay [5]; 12.7% in assay [6].
On to `CN1CCC(O)(c2ccccc2)C(O)C1` (stereo unspecified), for which the growth inhibition is 11.2% in assay [1]; 29.1% in assay [2]; 23.5% in assay [3]; 32.3% in assay [4]; -4% in assay [5]; 39.2% in assay [6].
Consider `CC(C)N1C(=O)NC(=O)C2(CCCC2)C1=O`, for which the growth inhibition in assay [1] is -2.15%; in assay [2], 3.05%; in assay [3], -1.5%; in assay [4] it was -28.4%; in assay [5] it was -12.6%; in assay [6] it was -2.5%.
As to `OC1(C#[C][Hg][C]#CC2(O)CCCCC2)CCCCC1`, the growth inhibition is 95.2% (active) in assay [1]; 89.5% (active) in assay [2]; 90.7% (active) in assay [3]; 97.3% (active) in assay [4]; 97.4% (active) in assay [5]; 95.4% (active) in assay [6].
Turning to `CC(Br)CN(CC(C)Br)c1ccc(-c2ccccc2)cc1` (stereo unspecified), the growth inhibition in assay [1] is 38.5%; in assay [2], 30%; in assay [3], 12.6%; in assay [4] it was 35.7%; in assay [5], 15.6%; in assay [6], 21.7%.
For `Nc1nn[nH]n1` (tested in a mixture with another compound), the growth inhibition was -4.65% in assay [1]; 1.45% in assay [2]; -3.7% in assay [3]; -27.1% in assay [4]; 0.05% in assay [5]; -3.05% in assay [6].
Turning to `CC1(C)OP(=O)(c2ccccc2)C=C1Br` (stereo unspecified), the growth inhibition was -39.9% in assay [1]; -9.4% in assay [2]; -23.4% in assay [3]; -11.8% in assay [4]; -2.75% in assay [5]; -3.7% in assay [6].
Regarding `ClCCN(CCCl)c1ccc(/C=N\N=C\c2ccncc2)cc1`, the growth inhibition in assay [1] was 4.35%; in assay [2], -3.95%; in assay [3], 6.15%; in assay [4], -8.5%; in assay [5], 0.95%; in assay [6] it was -1.8%.
Regarding `Cc1csc2sc3ccccc3[n+]12`, the growth inhibition was 5.75% in assay [1]; -6.85% in assay [2]; -0.5% in assay [3]; -5.8% in assay [4]; -11.9% in assay [5]; -34.1% in assay [6].
On to `CC1CN1P(=O)(N1CCc2ccccc21)N1CC1C` (stereo unspecified), for which the growth inhibition is -21.8% in assay [1]; -7.9% in assay [2]; -5.6% in assay [3]; -24.7% in assay [4]; 5.9% in assay [5]; 0.85% in assay [6].
